# Screening results (PubChem BioAssay)
# DUX4 inh – blocks DUX4-driven transcriptional activation; 293T-iDUX4 ZSCAN4-Gaussia luciferase reporter, 24 h; hits give low values; activity change, negative = inhibition, % (no concentration beside the values); 37,000 compounds, 0.8% hits;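 active means mean inhibition of at least 10% in the main channel, exceeding the control channel by a set limit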;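 further: 0% = median of neutral control wells and -100% = median of positive control wells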
# Active calls of the source: *. The full list was thinned out, with hits kept by preference.
SMILES,DUX4 inh
CCNC(=O)C[C@H]1CC[C@@H]2[C@H](COC[C@@H](O)CN2C(=O)C2CCOCC2)O1,9
Cc1ccccc1S(=O)(=O)N1CCCCN2[C@H](C1)[C@@H](c1ccc(-c3cccc(F)c3)cc1)[C@@H]2CO,7
CC(C)(O)C#Cc1ccc([C@H]2[C@@H](CO)N3CCCCN(Cc4ccccc4F)C[C@@H]23)cc1,19
Cc1ccccc1S(=O)(=O)N1CCCCN2[C@H](C1)[C@H](c1ccc(-c3cccc(F)c3)cc1)[C@@H]2CO,-19*
N#Cc1ccc(-c2ccc([C@H]3[C@H](CO)N4CCCCN(C(=O)Nc5ccc(F)cc5)C[C@@H]34)cc2)cc1,10
C[C@@H]1CN([C@H](C)CO)C(=O)c2c(c3ccccc3n2C)-c2ccccc2CO[C@@H]1CN(C)Cc1cccc(C(F)(F)F)c1,-5
COc1ccc(C#Cc2ccc([C@H]3[C@@H](CO)N4CCCCN(C)C[C@@H]34)cc2)cc1,-1
CC(=O)N1[C@@H]2Cn3c(ccc(-c4ccccc4)c3=O)[C@H]1[C@@H](C(=O)Nc1ccccc1)[C@@H]2CO,-5
COc1ccccc1C#Cc1ccc([C@H]2[C@H]3CN(S(C)(=O)=O)CCCCN3[C@H]2CO)cc1,23
O=C(c1cccc(F)c1)N1CC[C@@H]2[C@H]1c1cc(C#Cc3ccc(F)cc3)ccc1N[C@@H]2CO,-14*
O=C(C[C@H]1C[C@@H]2c3cc(NC(=O)CC4CC4)ccc3O[C@@H]2[C@@H](CO)O1)NCCc1ccccc1,-3
CCN1[C@H](C(=O)N2CCc3ccccc3C2)[C@@H](CO)[C@@H]2Cn3c(cccc3=O)[C@@H]21,-7
N#Cc1ccc(-c2ccc(C3[C@H]4CNC[C@@H]3N4C(=O)Nc3ccccc3F)cc2)cc1 (stereo not given in full),-3
OC[C@@H]1[C@H](c2ccc(-c3cccc(F)c3)cc2)[C@H]2CN(CCC(F)(F)F)CCCCN12,-47*
COc1ccccc1C#Cc1ccc2c(c1)[C@H]1[C@H](CCN1S(=O)(=O)c1cccc(C)c1)[C@H](CO)N2,0
CC(=O)N1C[C@@H]2N[C@H](C1)C2c1ccc(-c2ccccc2)cc1 (stereo not given in full),1
C[C@@H]1CN([C@@H](C)CO)C(=O)c2c(c3ccccc3n2C)-c2ccccc2CO[C@@H]1CN(C)S(=O)(=O)c1cccc(C#N)c1,-24*
